In the library only some 0.45% were active in any assay of this set; here they are far more common.
MLL CXXC-DNA inh: inhibitors of human MLL CXXC domain-DNA interaction; Q03164; MLL-CXXC / FITC-HOXA9 DNA fluorescence polarization; Potency, µM (highest dose often 115 µM), for inactives: at the highest dose activity change, negative = inhibition, actives largely listed as inhibitors; actives 0.037% (n = 290,000); AID 2662; active means well fitted inhibition curve with a large enough effect in the polarisation, with a control signal flat, not every such curve was filed as active; inconclusive means small, poorly fitted or top-dose-only effect, or effect the other way, or a change in a side signal; inactive means no such curve, though single readings can be large or run the other way; the % refers to the polarisation; further: potency means the concentration at half of the fitted maximal effect
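Steps: dispense CXXC domain solution (7 uM) → pin compounds or unlabeled HOX-A9 DNA control → 5 min ambient → add FLSN-HOX-A9 solution (50 nM) → spin → 30 min ambient → fluorescence polarization. Tris pH 7.5/NaCl/DTT/BSA buffer.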
MBNL1 CUG block: MBNL1-poly(CUG) RNA binding inhibition; actives 0.036% (n = 280,000); Q9NR56; Potency, µM (series often up to 57.5 µM), for the others: at the highest dose activity change, negative = inhibition, hits mostly inhibitors; TR-FRET MBNL1-His/biotin-(CUG)12 binding, 665/545 ratio; active means well fitted inhibition curve with a large enough effect in the signal ratio, with a control signal flat, not every such curve was filed as active; inconclusive means small, poorly fitted or top-dose-only effect, or effect the other way, or a change in a side signal; inactive means no such curve, though single readings can be large or run the other way; the % refers to the signal ratio; further: potency means the concentration at half of the fitted maximal effect; on the % scale 0 is the no-effect control and ±100 the full control effect
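Compounds (final 92 nM to 58 uM) are added to His-tagged MBNL1 and biotin-(CUG)12, then terbium anti-His antibody and streptavidin-XL665 (5 nM final). After 60 min at room temperature, the 665/545 nm ratio is read.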
Menin-MLL FL inh: displaces fluorescein MLL peptide from human menin. Fluorescence polarization, fluorescein-MLL peptide displacement from menin. FP activity change, % at 61.4 µM. 290,000 tested, under 10 active. AID 1766; active means well fitted curve in the direction sought with a large enough effect in the polarisation, not every such curve was filed as active; inconclusive means small, poorly fitted or top-dose-only effect, or effect the other way, or a change in a side signal; inactive means no such curve, though single readings can be large or run the other way; the % refers to the polarisation; further: % of control where 0% means no effect
Akt phos inh: Akt phosphorylation inhibition; Neuro2A IGF-stimulated pAkt S473 HTRF, 20 min; stronger effect = lower value; activity change, % for hits at 50 µM; actives 0.32% (n = 360,000); AID 651550; in the data active means activity change below about -80%; inconclusive means mostly about -51% to -80%; further: on the % scale 0 is the no-effect control and ±100 the full control effect
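Neuro2A cells in DMEM with 0.5% FBS, overnight at 37 deg C, given compound at single 50 µM final, then IGF (6 nM final) for 20 min at 37 deg C. Lysed; phospho-Akt Ser473 by HTRF after 24 h, 665/615 ratio.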
Menin MLL FP TR: menin-MLL binding inhibition, Texas Red mutant peptide | actives 0.23% (n = 270,000) | Potency, µM (series often up to 61.6 µM), inactives show top-dose FP activity change, negative = inhibition, most hits filed as inhibitors | AID 1768 | Menin + Texas Red MLL mutant peptide, fluorescence polarization | O00255; active means well fitted inhibition curve with a large enough effect in the polarisation, with a control signal flat, not every such curve was filed as active; inconclusive means small, poorly fitted or top-dose-only effect, or effect the other way, or a change in a side signal; inactive means no such curve, though single readings can be large or run the other way; the % refers to the polarisation; further: potency means the concentration at half of the fitted maximal effect; % of control where 0% means no effect
S-ASM inh: blocks human secretory acid sphingomyelinase; placental ASM, HMU-PC fluorogenic substrate, 60 min; actives 0.006% (n = 340,000); Potency, µM (titrated, usually from 57.5 µM), without a hit: top-dose activity change, negative = inhibition, actives largely listed as inhibitors; active means well fitted inhibition curve with a large enough effect; inconclusive means small, poorly fitted or top-dose-only effect; inactive means no such curve, though single readings can be large or run the other way; further: potency means the concentration at half of the fitted maximal effect
Target sequence (P17405 47-631 limits assumed): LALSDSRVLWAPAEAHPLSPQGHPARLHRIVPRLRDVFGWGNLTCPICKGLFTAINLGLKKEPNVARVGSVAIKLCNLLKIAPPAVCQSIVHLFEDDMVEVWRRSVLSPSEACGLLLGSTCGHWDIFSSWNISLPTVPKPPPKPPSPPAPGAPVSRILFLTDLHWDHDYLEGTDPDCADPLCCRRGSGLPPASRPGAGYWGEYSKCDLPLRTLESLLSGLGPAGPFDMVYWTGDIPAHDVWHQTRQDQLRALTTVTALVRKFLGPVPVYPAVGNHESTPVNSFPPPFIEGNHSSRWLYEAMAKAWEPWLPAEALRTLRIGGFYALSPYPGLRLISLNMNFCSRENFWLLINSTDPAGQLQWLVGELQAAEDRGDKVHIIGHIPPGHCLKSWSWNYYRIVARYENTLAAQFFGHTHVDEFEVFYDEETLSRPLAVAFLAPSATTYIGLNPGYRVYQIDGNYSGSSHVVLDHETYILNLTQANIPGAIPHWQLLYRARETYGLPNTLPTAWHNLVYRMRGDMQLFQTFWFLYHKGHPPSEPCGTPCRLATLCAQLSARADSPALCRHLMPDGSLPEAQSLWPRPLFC
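Human placenta-derived ASM enzyme was preincubated with compound for 10 minutes at room temperature, then given fluorogenic substrate HMU-PC0 (9 uM final) for 60 minutes at 37 °C; a pH 10 stop preceded fluorescence reading at Ex 386/Em 447 nm.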
An asterisk follows results filed as active; i = inactive; ? = inconclusive; . = no result shown; [ ] = another dose, or the depositor's remark.

SMILES	MLL CXXC-DNA inh	MBNL1 CUG block	Menin-MLL FL inh	Akt phos inh	Menin MLL FP TR	S-ASM inh
CC(C)(CNS(C)(=O)=O)SCc1ccc(Cl)cc1	6%	-2%	2	i	18%	1%
CCc1cc(Cn2nc(C(=O)O)cc2-c2ccccc2)on1	.	.	.	i	.	2%
Cc1cc2c(cc1C)N(C(=O)CCl)CCN2C(=O)CCl	.	.	.	i	.	3%
Cc1ccc(C)c(Oc2nnnn2-c2ccccc2)c1	19%	-1%	3	-115%*	-10%	-1%
Cn1c(CCCCCN)nc2ccccc21	6%	-10%	-2	i	-13%	4%
COc1ccc(CC(=O)Oc2ccc(C)cc2C)cc1	13%	-3%	4	i	5%	-3%
Cc1cc(C)c2c(N)c(C(=O)Nc3ncc(C)s3)sc2n1	2%	?	1	-94%*	-11%	414%
Cc1cc(C)c2c(=O)n(CC(=O)NCCCN3CCN(c4ccccc4F)CC3)sc2n1	21%	-9%	5	i	22%	2%
CCOC(CCNC(=O)c1cn(-c2cccc(C)n2)cn1)OCC	11%	0%	5	i	0%	5%
CCn1nnc(NC(=O)c2ccc(C(C)(C)C)cc2)n1	-1%	-9%	-3	-108%*	-17%	-1%
CC1=Nn2c(nnc2-c2ccco2)SC1	-11%	-5%	-1	-102%*	-12%	4%
CCC1C/C(=C\c2cccnc2)C(=O)/C(=C/c2cccnc2)C1 (stereo not drawn)	10%	.	5	i	-13%	-1%
COc1ccc(C2C3=C(CC(C)(C)CC3=O)Nc3c2c(=O)[nH]c(=O)n3Cc2ccccc2)cc1 (stereo not drawn)	6%	3%	?	-102%*	4%	i
CCCCC(=O)N(CCOC)c1nnc(-c2ccc(OC)cc2)s1	5%	0%	1	-103%*	-11%	-2%
O=c1[nH]c(Nc2ccccc2Cl)cc2ccccc12	.	.	.	i	.	i
Cc1ccc(C)c(OCC(=O)Nc2cccc(C(=O)O)c2)c1C	13%	-2%	5	.	-15%	11%
O=C(O)CN(c1ccccc1)C1SC(=O)NC1=O (stereo not drawn)	4%	1%	2	i	17%	-1%
Cc1cc(F)ccc1S(=O)(=O)Nc1ccccc1C(=O)Nc1ccccc1-c1nc2ccccc2[nH]1	6%	.	14	i	14µM*	-5%
COc1ccc(CC(=O)Nc2ccc(-c3nnc(-c4ccccc4)o3)cc2)cc1OC	8%	-6%	5	-118%*	-3%	1%
O=c1c(-c2nnc(SCc3ccc(Cl)cc3Cl)o2)cccn1Cc1ccccc1	46%	10%	-2	-94%*	.	i
O=C(CCCC(=O)c1ccccc1)Nc1ccc(F)cc1	-4%	-7%	1	i	?	-2%
O=C(CCc1ccccc1)c1ccc2c(c1)OCCCO2	9%	-1%	3	i	0%	-6%
CCOC(=O)CSc1nnc(CNc2ccc(Cl)cc2)n1Cc1ccccc1	26%	-10%	-2	i	-6%	-8%
Cc1nnc(-c2cccc(Br)c2)c2cn(-c3ccccc3Cl)nc12	-7%	21%	0	i	7%	-8%
Cc1c(F)cccc1NC(=O)CCCCCC1NC(=O)NC1C (stereo not drawn)	-6%	0.28µM*	6	i	23%	1%
